Source: PubChem BioAssay
Many of the other results were omitted from the sample, so hits are more common in it than they were.
IL1B secr inh: inflammasome signaling inhibition, IL-1 beta readout. THP-1 LPS/ATP IL-1B secretion, AlphaLISA, 16 h; active compounds read low. activity change, % at 57.5 µM. 360,000 tested, 4.7% active. AID 743279; in the data active = activity change below about -50%; inconclusive = mostly about -30% to -49%
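Secreted IL-1B measured by AlphaLISA bead assay after 16 h compound exposure of THP-1 cells; compounds (final up to 57.5 uM) added 1 h before LPS (250 ng/mL) and ATP (1.25 mM) stimulation; lower signal means less secretion.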
HT1080 IDH1KD tx: kills HT-1080 cells with IDH1 knockdown. HT-1080 IDH1 knockdown viability, ATP luminescence, 48 h. 360,000 tested, 2% active. AID 686971. Potency, µM (series often up to 46.1 µM), for inactives: at the top dose activity, negative = toxicity, hits mostly cytotoxic;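 note: potency is the fitted concentration of half-maximal effect; 0% = DMSO wells and -100% = cell-free medium wells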
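Viability of IDH1-knockdown HT-1080 fibrosarcoma cells was assessed by CellTiter-Glo after 48 h at 37 °C with titrated compound; concentration-effect curves were classified by fit quality and response size.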
TDP1 cell CPT: growth inhibition of DT40 Tdp1-/-;hTDP1 cells with camptothecin (screen for TDP1 inhibitors); chicken DT40 Tdp1-/-;hTDP1 cells + 20 nM CPT, ATP luminescence, 48 h; Potency, µM (top dose mostly 46.2 µM), for inactives: top-dose activity change, negative = growth inhibition, most hits filed as inhibitors; 420,000 tested, 12% active; AID 686979; note: potency is the fitted concentration of half-maximal effect; nearly all actives have a fitted effect of over 55% in size
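Cell growth measured by CellTiter-Glo luminescence after a minimum 48 h, 37 C compound exposure with 20 nM CPT in Tdp1-knockout DT40 cells stably expressing hTDP1, seeded 400/well; qHTS titration format.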
DT40 TDP1 no CPT: qHTS for Inhibitors of human tyrosyl-DNA phosphodiesterase 1 (TDP1): qHTS in cells in absence of CPT | DT40 Tdp1-/- hTDP1 cells, no CPT, ATP luminescence, 48 h | Potency, µM (series often up to 46.2 µM), without a hit: top-dose activity change, negative = growth inhibition, most hits filed as inhibitors | 420,000 tested, 15% active | AID 686978, 2013; note: potency is the fitted concentration of half-maximal effect; nearly all actives have a fitted effect of over 55% in size
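Growth of hTDP1-complemented DT40 Tdp1-knockout cells is measured by ATP luminescence after at least 48 hr compound exposure at 37 °C, with DMSO substituting for the 20 nM CPT used in the parallel screen.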
HT1080NT lethal: kills 2HG-producing HT-1080-NT fibrosarcoma cells; HT-1080-NT fibrosarcoma viability, CellTiter-Glo ATP luminescence, 48 h; Potency, µM (highest dose often 46.1 µM), for the others: at the highest dose activity, negative = less viability, usual class: cytotoxic; 360,000 tested, 1.6% active;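 note: NT is the 2HG producing partner of a matched IDH1 knockdown line; potency is the fitted concentration of half-maximal effect; 0% = DMSO-treated cells and -100% = media-only wells without cells; nearly all actives have a fitted effect of over 55% in size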
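Viability of the 2HG-overproducing fibrosarcoma line after 48 hours of compound exposure at 37 degrees C was determined by luminescence with CellTiter-Glo, and concentration-effect curves were then fitted and categorized.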
ALOX12 inh: inhibitors of human 12S-lipoxygenase ALOX12 | P18054 | 580,000 tested, 1.1% active | purified 12hLO, xylenol orange hydroperoxide absorbance | AID 1671190 | Potency, µM (series often up to 108 µM), for inactives: top-dose activity change, negative = inhibition, usual class: inhibitors; note: potency is the fitted concentration of half-maximal effect
Target sequence (P18054 whole entry, looked up): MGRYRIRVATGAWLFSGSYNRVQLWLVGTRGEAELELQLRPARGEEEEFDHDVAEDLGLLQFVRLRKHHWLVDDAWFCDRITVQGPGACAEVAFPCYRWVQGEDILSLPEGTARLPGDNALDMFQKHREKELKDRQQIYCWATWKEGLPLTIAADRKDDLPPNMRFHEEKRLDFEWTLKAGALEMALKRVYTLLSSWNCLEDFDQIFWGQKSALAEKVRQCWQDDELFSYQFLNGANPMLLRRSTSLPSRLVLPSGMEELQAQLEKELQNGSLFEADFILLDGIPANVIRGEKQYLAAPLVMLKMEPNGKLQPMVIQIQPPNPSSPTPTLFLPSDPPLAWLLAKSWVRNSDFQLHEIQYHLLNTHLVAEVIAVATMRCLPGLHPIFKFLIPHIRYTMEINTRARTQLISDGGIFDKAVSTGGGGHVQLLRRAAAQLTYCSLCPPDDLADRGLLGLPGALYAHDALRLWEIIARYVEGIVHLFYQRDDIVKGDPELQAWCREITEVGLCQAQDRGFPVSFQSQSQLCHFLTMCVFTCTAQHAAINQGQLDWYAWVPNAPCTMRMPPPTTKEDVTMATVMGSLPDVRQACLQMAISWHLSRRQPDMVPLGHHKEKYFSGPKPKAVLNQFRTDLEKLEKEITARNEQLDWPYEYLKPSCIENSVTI
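Hydroperoxide product was detected by ferrous iron/xylenol orange as the 573 to 405 nm absorbance ratio. Arachidonic acid at 40 uM (final) was turned over for 30 min at room temperature by 150 nM human 12hLO, pH 7.0 Hepes buffer, after 15 min compound preincubation.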
* = called active by the depositor; [ ] = dose if it differs, or a comment. Unless noted, calls come from the whole dose curve; as a rule, active = well fitted curve in the direction sought with a large enough effect; inconclusive = small, poorly fitted or top-dose-only effect, or another doubt; inactive = no such curve, though single readings can be large; an effect the other way counts as inactive or inconclusive. Unless noted, % is set by controls: 0 for no effect and ±100 for the full control effect.

What do the screens show for `Cc1ccccc1NC(=O)COc1ncnc2ccccc12`?
ALOX12 inh: -15.9%

How did CC(C)=CCCC1=CC[C@H](C(=O)O)[C@H](C(=O)O)C1 do in these assays?
TDP1 cell CPT: 3.1%[9.04 µM]; DT40 TDP1 no CPT: 0.2%[9.04 µM]; ALOX12 inh: 11.9%

Results for COc1ccccc1Cc1c(-c2ccc(C)cc2)nc2c3ccccc3ccn12 ?
ALOX12 inh: -7.2%

Results for CCc1cc2c(=O)nc3n(c2s1)Cc1ccccc1/C3=C(/O)c1ccccc1Cl ?
IL1B secr inh: -15.7; HT1080 IDH1KD tx: -1.6%; TDP1 cell CPT: 8.2µM*; DT40 TDP1 no CPT: 8.2µM*; HT1080NT lethal: 0.4%; ALOX12 inh: -36.2%

What do the screens show for `O=C(c1ccc(Br)cc1)c1ccccc1C(=O)N1CCN(C(=O)C2CC2)CC1`?
ALOX12 inh: 1.4%

What do the screens show for `COc1ccc(OC)c2sc(N3CCN(C(=O)CCS(=O)(=O)c4ccc(F)cc4)CC3)nc12`?
TDP1 cell CPT: 18.4µM*; DT40 TDP1 no CPT: 20.6µM*; ALOX12 inh: -19.8%

Results for O=C(N/N=C/c1cc2c(cc1Br)OCO2)c1c[nH]c2ccccc12 ?
IL1B secr inh: inconclusive; HT1080 IDH1KD tx: -10.4%; TDP1 cell CPT: inconclusive; DT40 TDP1 no CPT: 20.6µM*; HT1080NT lethal: -14.2%; ALOX12 inh: -4.3%

Results for COc1ccccc1NC(=O)CN(c1ccccc1C)S(C)(=O)=O ?
IL1B secr inh: 10.4; HT1080 IDH1KD tx: -0.6%; TDP1 cell CPT: 2.6%; DT40 TDP1 no CPT: -4.0%; HT1080NT lethal: 0.3%; ALOX12 inh: 0.0%

How did COc1ccc(-c2cc(N3CCC(NC(=O)Cc4ccccc4Cl)CC3)n[nH]2)cc1 do in these assays?
ALOX12 inh: 29.2%

What do the screens show for `CCOC(=O)c1sc(NC(=O)CCN2CCN(C)CC2)c(C(=O)OCC)c1C`?
IL1B secr inh: -11.2; HT1080 IDH1KD tx: inconclusive; TDP1 cell CPT: inconclusive; DT40 TDP1 no CPT: inconclusive; HT1080NT lethal: 20.6µM*; ALOX12 inh: -2.7%

What do the screens show for `CC(=O)Nc1ccc(CNc2nc(NCC3CC3)nc3ccsc23)cc1`?
IL1B secr inh: -104.8*; HT1080 IDH1KD tx: inconclusive; TDP1 cell CPT: 18.4µM*; DT40 TDP1 no CPT: inconclusive; HT1080NT lethal: inconclusive; ALOX12 inh: inconclusive

How did CCCCN(Cc1ccccc1)c1ccc(NS(=O)(=O)c2ccc(C(C)=O)cc2)cc1C(=O)O do in these assays?
ALOX12 inh: 4.47µM*

What do the screens show for `CC(C)c1ccc(N(CCc2ccccn2)C(=O)C(C)(C)C)cc1`?
IL1B secr inh: 5.8; HT1080 IDH1KD tx: -4.0%; TDP1 cell CPT: 16.4µM*; DT40 TDP1 no CPT: 14.6µM*; HT1080NT lethal: -4.1%; ALOX12 inh: inconclusive

Results for O=C(NNS(=O)(=O)c1ccc(Cl)cc1)c1cnn(-c2ccccc2)c1-n1cccc1 ?
IL1B secr inh: 4.3; HT1080 IDH1KD tx: 1.5%; TDP1 cell CPT: 1.46µM*; DT40 TDP1 no CPT: 2.06µM*; HT1080NT lethal: 4.6%; ALOX12 inh: -0.9%

Results for CCOC(=O)c1c(S(=O)(=O)N2CCCC(C(=O)N(C)Cc3ccccc3)C2)c(C)n(C)c1C (stereo not drawn) ?
TDP1 cell CPT: 11.6µM*; DT40 TDP1 no CPT: inconclusive; ALOX12 inh: -10.7%

Results for Cc1cccc(-n2cnc3cc(C(=O)NC4CCCCCC4)ccc32)c1 ?
TDP1 cell CPT: 3.26µM*; DT40 TDP1 no CPT: 4.61µM*; ALOX12 inh: -5.1%

Results for COc1ccc(C(=O)/C=C/c2cn(CC(O)CN3CCOCC3)c3ccccc23)cc1 (stereo not drawn) ?
IL1B secr inh: -93.5*; HT1080 IDH1KD tx: inconclusive; TDP1 cell CPT: inconclusive; DT40 TDP1 no CPT: inconclusive; HT1080NT lethal: inconclusive

Results for Cc1nonc1C(=O)N/N=C/c1ccncc1 ?
IL1B secr inh: 15.1; HT1080 IDH1KD tx: -0.2%; TDP1 cell CPT: 4.5%; DT40 TDP1 no CPT: 9.7%; HT1080NT lethal: 13.1%; ALOX12 inh: -0.6%

How did Cc1ccc(C(=O)NC2CCCN(c3cc(-c4ccc(Cl)cc4)[nH]n3)C2)cn1 (stereo not drawn) do in these assays?
ALOX12 inh: -27.4%

What do the screens show for `COc1ccc(Cc2n[nH]c(=S)n2NC(=O)Nc2ccc(Cl)c(Cl)c2)cc1`?
IL1B secr inh: -23.0; HT1080 IDH1KD tx: -9.6%; TDP1 cell CPT: 10.3µM*; DT40 TDP1 no CPT: 7.31µM*; HT1080NT lethal: 0.0%; ALOX12 inh: inconclusive

How did Cc1ccc2nc(-c3ccc(NC(=O)COC(=O)c4ccc(Br)o4)cc3)sc2c1 do in these assays?
IL1B secr inh: 28.1; HT1080 IDH1KD tx: inconclusive; TDP1 cell CPT: inconclusive; DT40 TDP1 no CPT: inconclusive; HT1080NT lethal: inconclusive; ALOX12 inh: -3.6%

How did O=C(c1ccc(-n2cncn2)c([N+](=O)[O-])c1)N1CCN(S(=O)(=O)c2ccccc2Br)CC1 do in these assays?
IL1B secr inh: -13.1; HT1080 IDH1KD tx: 4.3%; TDP1 cell CPT: inconclusive; DT40 TDP1 no CPT: inconclusive; HT1080NT lethal: 6.5%; ALOX12 inh: -25.6%

How did CCOc1ccc(S(=O)(=O)N2CCC(C(=O)N3CCN(c4ccccc4F)CC3)CC2)cc1C do in these assays?
IL1B secr inh: -28.4; HT1080 IDH1KD tx: -7.6%; TDP1 cell CPT: 23.1µM*; DT40 TDP1 no CPT: 29.1µM*; HT1080NT lethal: -2.6%; ALOX12 inh: -58.4%

What do the screens show for `Cc1ccc(S(=O)(=O)NCc2ccccc2)cc1C(=O)N1CCCC(C(F)(F)F)C1` (stereo not drawn)?
IL1B secr inh: -12.5; HT1080 IDH1KD tx: -1.4%; TDP1 cell CPT: inconclusive; DT40 TDP1 no CPT: 18.4µM*; HT1080NT lethal: inconclusive; ALOX12 inh: 3.0%

How did Cc1ccc2c(=O)cc(C(=O)Nc3nnc(C(C)C)s3)oc2c1 do in these assays?
ALOX12 inh: 7.1%

What do the screens show for `CC(C)c1ccc(S(=O)(=O)N2CCC(CC(=O)NCc3ccccc3)C2)cc1` (stereo not drawn)?
ALOX12 inh: 7.7%

What do the screens show for `COc1ccc(OC)c(/C=C/C(=O)N2CCCc3ccccc32)c1`?
IL1B secr inh: -76.7*; HT1080 IDH1KD tx: -0.7%; TDP1 cell CPT: -26.0%; DT40 TDP1 no CPT: inconclusive; HT1080NT lethal: -10.8%; ALOX12 inh: -16.9%

Results for O=C(N1CCCCC1)C12CC3CC(CC(Cl)(C3)C1)C2 ?
ALOX12 inh: 3.9%

What do the screens show for `CCN1CCCc2cc(CN(CCN3CCOCC3)C(=O)Nc3ccc(C)c(C)c3)ccc21`?
IL1B secr inh: inconclusive; HT1080 IDH1KD tx: -17.7%; TDP1 cell CPT: inconclusive; DT40 TDP1 no CPT: 25.9µM*; HT1080NT lethal: -3.5%; ALOX12 inh: -9.6%

Results for C(=Nc1cnc2ccccc2c1)c1cccnc1 ?
TDP1 cell CPT: 17.4%; DT40 TDP1 no CPT: 4.8%
